Among the data in PubChem BioAssay (EPA / NIEHS) are AC50 and outcome values, retold here.

Inconclusive results are not listed. Active and inactive are the calls of the source. How the source made its calls: active means hit-call score of the fitted dose curve at least 0.9, where 1 is the maximum; inconclusive means response in the unintended direction; inactive means score below 0.9.

The target in experiment [1] is chimpanzee Androgen Receptor (AR), AR (gene 747460) (UniProt O97775). As to the kind of experiment: NVS_NR_cAR: NovaScreen (NVS) Nuclear Receptor Binding Assay for chimpanzee Androgen Receptor (AR) (AID 2283346).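 Further: radioligand displacement from AR measured by scintillation counting in a cell-free assay.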 A digest of the protocol:
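Cell-free radioligand displacement using receptor protein extracted from Sf9/Sf21 cells; bound radioligand measured by scintillation counting 72 hours after chemical dosing. Loss of signal versus DMSO baseline indicates binding; primary screen single-concentration in duplicate at 25 uM, actives followed in concentration series.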

In experiment [2] the target is Estrogen receptor (Homo sapiens) (UniProt P03372). Description: OT_ER_ERaERa_1440: Odyssey Thera (OT) 24-hour HEK293T Protein-Complementation Assay for Estrogen Receptor-alpha/-alpha Homodimer (AID 2283349).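 Further: hits raise fluorescence above DMSO for agonists and antagonists alike.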 Summed up:
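Readout is the rise in mean fluorescence from reporter fragment complementation when ERα LBD (aa 310-547) units dimerize in HEK293T cells. Measured 24 h after dosing and analysed as increase over DMSO control.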

In experiment [3] the target is Bile acid receptor (Homo sapiens) (UniProt Q96RI1). As to the kind of experiment: NVS_NR_hFXR_Antagonist: NovaScreen (NVS) Nuclear Receptor Binding Assay for human Farnesoid X Receptor Antagonism (FXR) (AID 2283350). Summed up: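 Cell-free TR-FRET ligand-binding read-out on human FXR (NR1H4) in antagonist mode, measured 1 h after dosing. Primary screen in duplicate at 25 uM, actives retested in concentration series; signal loss scored versus DMSO.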

Experiment [4] addresses T1, Estrogen receptor (Homo sapiens) + Estrogen receptor beta (Homo sapiens) (UniProt P03372+Q92731). Description: OT_ER_ERaERb_0480: Odyssey Thera (OT) 8-hour HEK293T Protein-Complementation Assay for Estrogen Receptor-alpha/-beta Heterodimer (AID 2283352). A digest of the protocol: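 HEK293T protein-fragment complementation assay of ER-alpha/ER-beta LBD heterodimerisation, read 8 h after dosing. Mean nuclear/cytoplasmic fluorescence intensity measured by laser scanning cytometry; gain of signal fitted relative to DMSO.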

Experiment [5] addresses Androgen Receptor/SRC-1 Co-activator, AR (gene 367) (UniProt P10275). Description: OT_AR_ARSRC1_0960: Odyssey Thera (OT) 16-hour HEK293T Protein-Complementation Assay for Androgen Receptor/SRC-1 Co-activator (AID 2283353).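 Further: actives raise the signal above DMSO so potency reflects increased AR and SRC-1 complex.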 Summed up:
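Interaction of AR with SRC-1 was followed by YFP fragment complementation in HEK293T cells after 16 h of dosing. Gain of nuclear-over-cytoplasmic 488 nm fluorescence against DMSO controls defined activity.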

The target of experiment [6] is T1, Estrogen receptor (Homo sapiens) + Estrogen receptor beta (Homo sapiens). Description: OT_ER_ERaERb_1440: Odyssey Thera (OT) 24-hour HEK293T Protein-Complementation Assay for Estrogen Receptor-alpha/-beta Homodimer (AID 2283356).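 Further: heteromer of ER alpha and ER beta binding domains; hits raise reporter fluorescence and both agonists and antagonists give an increase.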 Summed up:
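HEK293T stably expressing a PCA of ER alpha LBD (aa 310-547) and ER beta LBD (aa 263-489). After 24 h compound exposure, mean fluorescence intensity in nucleus (agonists) or nucleus and cytoplasm (antagonists) measured by laser scanning cytometry versus vehicle.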

The target in experiment [7] is Estrogen receptor beta (Homo sapiens) (UniProt Q92731). As to the kind of experiment: OT_ER_ERbERb_0480: Odyssey Thera (OT) 8-hour HEK293T Protein-Complementation Assay for Estrogen Receptor-beta/-beta Homodimer (AID 2283357).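 Further: active means signal gain over DMSO baseline.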 A digest of the protocol: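 Readout: increase in mean fluorescence intensity (nucleus for agonists; nucleus plus cytoplasm for antagonists) relative to DMSO, from a reporter-fragment complementation of human ER-beta LBD homodimer in HEK293T cells dosed 8 hours.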

Experiment [8] concerns the target human Thyroid Receptor Alpha (TRa), THRA (gene 7067) (UniProt P10827). As to the kind of experiment: NVS_NR_hTRa_Antagonist: NovaScreen (NVS) Nuclear Receptor Binding Assay for human Thyroid Receptor Alpha Antagonism (TRa) (AID 2283362).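 Further: activity is loss of signal relative to DMSO baseline.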 A digest of the protocol: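 Cell-free AlphaLISA chemiluminescent binding read 1 h after dosing, antagonist mode; signal loss versus DMSO baseline. Primary screen in duplicate at 25 uM, then concentration series for actives.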

Experiment [9] addresses Glucocorticoid receptor (Homo sapiens) (UniProt P04150). As to the kind of experiment: NVS_NR_hGR: NovaScreen (NVS) Nuclear Receptor Binding Assay for human Glucocorticoid Receptor (GR) (AID 2283363).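 On AC50: activity is loss of specific radioligand binding signal relative to DMSO.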 Summed up: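 Cell-free radioligand binding with extracted receptor protein, read by filter-based scintillation counting 16 hours after dosing. Loss of specific signal versus DMSO baseline was scored. Primary screen ran in duplicate at 25 uM; actives were followed up in concentration series.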

Experiment [10] concerns the target rat Androgen Receptor (AR), Ar (gene 24208) (UniProt P15207). Description: NVS_NR_rAR: NovaScreen (NVS) Nuclear Receptor Binding Assay for rat Androgen Receptor (AR) (AID 2283366). Summed up: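 Cell-free radioligand binding on extracts of prostate from testosterone-pretreated rats, read by filter-based scintillation counting 18 h after dosing. Loss of bound signal fitted positively versus DMSO; primary screen in duplicate at 25 uM, actives followed up in concentration series.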

The target in experiment [11] is human Constitutive Androstane Receptor (CAR), NR1I3 (gene 9970) (UniProt Q14994). As to the kind of experiment: NVS_NR_hCAR_Antagonist: NovaScreen (NVS) Nuclear Receptor Binding Assay for human Constitutive Androstane Receptor Antagonism (CAR) (AID 2283344). Summed up: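 Cell-free TR-FRET binding read 1 h after dosing, antagonist mode; loss of signal versus DMSO baseline. Primary screen in duplicate at a single 25 uM; actives retested in concentration series.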

The target in experiment [12] is Estrogen receptor (Homo sapiens) (UniProt P03372). Description: NVS_NR_hER: NovaScreen (NVS) Nuclear Receptor Binding Assay for human Estrogen Receptor (ER) (AID 2283348). Summed up:
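Cell-free radioligand binding with protein extracted from MCF7 cells; scintillation counting 18 hours after dosing. Loss of signal versus DMSO baseline read as displacement; primary single-concentration screen at 25 uM in duplicate, actives retested in concentration series.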

Experiment [13] deals with Retinoic acid receptor alpha (Homo sapiens) (UniProt P10276). Description: NVS_NR_hRAR_Antagonist: NovaScreen (NVS) Nuclear Receptor Binding Assay for human Retinoic Acid Alpha Receptor Antagonism (RAR) (AID 2283358). Summed up:
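Cell-free TR-FRET binding assay on extracted receptor protein, run in antagonist mode; signal read 2 hours after chemical dosing. Loss of signal was fitted relative to DMSO baseline. Screened at 25 uM in duplicate, actives followed up in concentration series.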

The target in experiment [14] is Estrogen receptor (Homo sapiens) (UniProt P03372). As to the kind of experiment: OT_ER_ERaERa_0480: Odyssey Thera (OT) 8-hour HEK293T Protein-Complementation Assay for Estrogen Receptor-alpha/-alpha Homodimer (AID 2283351).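 Further: rise in fluorescence from reassembled reporter fragments on ERα LBD homodimer in nucleus or whole cell.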 Summed up:
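Binding reporter in which dimerisation of ERα LBD (aa 310-547) fusions reconstitutes a fluorescent reporter in HEK293T cells. Compounds incubated 8 h; mean fluorescence intensity increase versus DMSO scored.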

The target of experiment [15] is Nuclear receptor subfamily 1 group I member 2 (Homo sapiens) (UniProt O75469). As to the kind of experiment: NVS_NR_hPXR: NovaScreen (NVS) Nuclear Receptor Binding Assay for human Pregnane X Receptor (PXR) (AID 2283365).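 Further: a drop in FRET signal versus DMSO baseline means the compound binds.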 Summed up:
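Cell-free TR-FRET binding assay with extracted human PXR protein, read 2 h after dosing. Primary screen run in duplicate at 25 uM, actives followed in concentration series; loss of signal fitted against DMSO baseline.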

For experiment [16], the target named is rat Mineralocorticoid Receptor (MR), Nr3c2 (gene 25672) (UniProt P22199). Description: NVS_NR_rMR: NovaScreen (NVS) Nuclear Receptor Binding Assay for rat Mineralocorticoid Receptor (MR) (AID 2283355). A digest of the protocol:
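Cell-free radioligand binding to MR in adrenalectomized rat brain supernatant, scintillation counted 24 h after dosing. Loss of signal versus DMSO baseline marks displacement. Primary screen in duplicate at 25 uM; actives retested as concentration series.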

Chain of Glucocorticoid receptor (Homo sapiens) (P04150 whole entry, looked up): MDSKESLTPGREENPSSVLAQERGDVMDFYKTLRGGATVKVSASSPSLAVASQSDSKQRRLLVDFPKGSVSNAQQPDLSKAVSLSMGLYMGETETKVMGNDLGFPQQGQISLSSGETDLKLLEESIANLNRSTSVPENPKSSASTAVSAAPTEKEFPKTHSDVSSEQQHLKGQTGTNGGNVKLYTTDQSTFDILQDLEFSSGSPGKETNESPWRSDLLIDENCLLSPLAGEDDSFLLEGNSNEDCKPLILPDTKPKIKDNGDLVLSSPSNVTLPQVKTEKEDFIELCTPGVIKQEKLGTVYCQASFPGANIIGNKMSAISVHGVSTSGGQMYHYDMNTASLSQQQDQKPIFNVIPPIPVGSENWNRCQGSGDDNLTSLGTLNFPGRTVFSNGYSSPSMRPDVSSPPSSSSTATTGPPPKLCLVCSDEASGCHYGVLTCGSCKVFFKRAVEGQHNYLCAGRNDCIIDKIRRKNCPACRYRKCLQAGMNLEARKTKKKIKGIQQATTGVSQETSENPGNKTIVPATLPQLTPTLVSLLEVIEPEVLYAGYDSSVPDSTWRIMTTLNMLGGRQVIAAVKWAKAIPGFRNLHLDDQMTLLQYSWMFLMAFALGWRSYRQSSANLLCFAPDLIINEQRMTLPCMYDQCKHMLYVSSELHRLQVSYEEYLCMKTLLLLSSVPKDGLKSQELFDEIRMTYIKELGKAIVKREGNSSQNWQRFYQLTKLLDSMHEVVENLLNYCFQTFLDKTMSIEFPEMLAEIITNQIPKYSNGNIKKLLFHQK
Chain of Estrogen receptor beta (Homo sapiens) (Q92731 whole entry, looked up, the tested form may be a part): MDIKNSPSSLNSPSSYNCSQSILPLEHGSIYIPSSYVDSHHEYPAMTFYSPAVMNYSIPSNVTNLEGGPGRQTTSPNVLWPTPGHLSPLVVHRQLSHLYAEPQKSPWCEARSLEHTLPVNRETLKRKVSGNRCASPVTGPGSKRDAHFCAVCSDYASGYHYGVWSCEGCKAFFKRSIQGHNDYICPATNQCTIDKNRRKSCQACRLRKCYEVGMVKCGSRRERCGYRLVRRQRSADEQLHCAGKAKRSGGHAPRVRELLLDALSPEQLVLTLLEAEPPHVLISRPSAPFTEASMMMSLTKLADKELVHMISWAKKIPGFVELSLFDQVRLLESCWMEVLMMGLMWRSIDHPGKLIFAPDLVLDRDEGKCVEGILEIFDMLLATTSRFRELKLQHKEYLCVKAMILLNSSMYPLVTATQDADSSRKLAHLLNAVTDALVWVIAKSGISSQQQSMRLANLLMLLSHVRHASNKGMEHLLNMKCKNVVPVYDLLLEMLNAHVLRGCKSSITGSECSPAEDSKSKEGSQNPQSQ
Chain of Bile acid receptor (Homo sapiens) (Q96RI1 whole entry, looked up): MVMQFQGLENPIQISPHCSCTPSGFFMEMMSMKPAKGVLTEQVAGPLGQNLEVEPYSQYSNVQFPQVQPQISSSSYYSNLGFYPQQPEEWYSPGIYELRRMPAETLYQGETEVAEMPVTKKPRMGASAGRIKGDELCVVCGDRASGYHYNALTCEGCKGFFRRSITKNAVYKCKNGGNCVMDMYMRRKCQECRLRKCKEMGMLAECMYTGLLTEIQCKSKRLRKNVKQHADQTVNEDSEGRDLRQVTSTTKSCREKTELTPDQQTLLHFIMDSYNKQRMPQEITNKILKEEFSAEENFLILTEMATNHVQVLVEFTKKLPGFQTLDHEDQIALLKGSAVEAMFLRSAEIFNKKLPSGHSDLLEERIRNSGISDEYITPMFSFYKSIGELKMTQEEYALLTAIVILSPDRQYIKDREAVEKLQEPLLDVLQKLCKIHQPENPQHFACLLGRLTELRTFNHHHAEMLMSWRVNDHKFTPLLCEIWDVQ
Chain of human Thyroid Receptor Alpha (TRa), THRA (gene 7067) (P10827 whole entry, looked up): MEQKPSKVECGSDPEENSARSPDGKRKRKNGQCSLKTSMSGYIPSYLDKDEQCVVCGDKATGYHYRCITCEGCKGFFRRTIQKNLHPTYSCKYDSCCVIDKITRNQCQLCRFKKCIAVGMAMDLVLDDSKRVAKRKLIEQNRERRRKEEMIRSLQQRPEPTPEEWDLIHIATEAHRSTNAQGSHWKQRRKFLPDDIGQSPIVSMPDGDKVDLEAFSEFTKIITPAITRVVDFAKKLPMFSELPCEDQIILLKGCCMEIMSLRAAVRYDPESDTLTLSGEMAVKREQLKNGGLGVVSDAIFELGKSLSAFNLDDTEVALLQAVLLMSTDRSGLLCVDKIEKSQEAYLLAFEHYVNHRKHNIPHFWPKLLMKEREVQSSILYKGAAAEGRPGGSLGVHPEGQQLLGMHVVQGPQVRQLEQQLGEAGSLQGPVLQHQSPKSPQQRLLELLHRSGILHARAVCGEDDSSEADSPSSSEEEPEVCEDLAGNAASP
Chain of chimpanzee Androgen Receptor (AR), AR (gene 747460) (O97775 whole entry, looked up): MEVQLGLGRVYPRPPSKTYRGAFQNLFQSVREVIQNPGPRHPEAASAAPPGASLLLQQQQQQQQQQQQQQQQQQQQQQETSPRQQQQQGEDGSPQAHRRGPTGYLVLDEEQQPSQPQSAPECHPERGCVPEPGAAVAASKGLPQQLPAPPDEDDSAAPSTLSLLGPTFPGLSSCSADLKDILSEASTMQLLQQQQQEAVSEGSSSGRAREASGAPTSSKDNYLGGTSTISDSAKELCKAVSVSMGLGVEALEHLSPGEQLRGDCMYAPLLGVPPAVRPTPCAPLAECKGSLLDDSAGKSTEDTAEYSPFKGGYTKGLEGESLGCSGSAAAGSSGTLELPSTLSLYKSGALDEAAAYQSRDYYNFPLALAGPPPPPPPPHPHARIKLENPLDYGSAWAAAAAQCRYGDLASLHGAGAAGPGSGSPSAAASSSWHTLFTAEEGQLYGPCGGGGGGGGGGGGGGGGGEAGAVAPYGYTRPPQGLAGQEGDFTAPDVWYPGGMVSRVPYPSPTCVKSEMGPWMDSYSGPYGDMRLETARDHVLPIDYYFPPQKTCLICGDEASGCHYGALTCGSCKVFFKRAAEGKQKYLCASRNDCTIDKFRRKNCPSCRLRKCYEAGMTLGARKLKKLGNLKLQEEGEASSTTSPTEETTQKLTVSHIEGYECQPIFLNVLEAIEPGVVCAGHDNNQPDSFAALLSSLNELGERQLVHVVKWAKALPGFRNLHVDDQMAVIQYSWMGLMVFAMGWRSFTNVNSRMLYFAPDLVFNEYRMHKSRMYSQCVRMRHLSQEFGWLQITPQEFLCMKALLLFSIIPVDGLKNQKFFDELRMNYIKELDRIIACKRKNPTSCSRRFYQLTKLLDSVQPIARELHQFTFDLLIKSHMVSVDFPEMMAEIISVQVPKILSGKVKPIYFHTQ
Chain of Retinoic acid receptor alpha (Homo sapiens) (P10276 whole entry, looked up): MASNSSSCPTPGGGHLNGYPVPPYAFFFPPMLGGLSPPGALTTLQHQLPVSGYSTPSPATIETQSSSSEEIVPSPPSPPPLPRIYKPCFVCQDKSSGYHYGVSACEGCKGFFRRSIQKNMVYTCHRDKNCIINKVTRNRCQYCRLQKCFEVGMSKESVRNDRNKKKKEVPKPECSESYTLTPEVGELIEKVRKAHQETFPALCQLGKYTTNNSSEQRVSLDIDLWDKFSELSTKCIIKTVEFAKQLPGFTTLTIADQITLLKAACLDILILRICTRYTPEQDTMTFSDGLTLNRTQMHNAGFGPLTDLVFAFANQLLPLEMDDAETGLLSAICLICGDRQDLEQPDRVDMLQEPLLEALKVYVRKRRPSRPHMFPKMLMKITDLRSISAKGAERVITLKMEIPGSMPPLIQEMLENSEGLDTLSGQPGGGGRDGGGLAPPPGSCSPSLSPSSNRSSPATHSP
Chain of human Constitutive Androstane Receptor (CAR), NR1I3 (gene 9970) (Q14994 whole entry, looked up): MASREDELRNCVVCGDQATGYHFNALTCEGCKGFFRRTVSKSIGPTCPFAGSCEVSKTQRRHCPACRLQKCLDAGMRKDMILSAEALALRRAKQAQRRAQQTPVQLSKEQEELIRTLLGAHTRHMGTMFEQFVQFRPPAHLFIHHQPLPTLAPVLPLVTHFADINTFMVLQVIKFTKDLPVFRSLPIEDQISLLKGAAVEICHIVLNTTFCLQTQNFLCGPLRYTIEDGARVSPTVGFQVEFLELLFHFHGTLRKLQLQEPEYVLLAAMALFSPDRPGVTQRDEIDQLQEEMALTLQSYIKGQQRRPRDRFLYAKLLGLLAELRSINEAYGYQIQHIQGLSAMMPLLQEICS
Chain of Androgen Receptor/SRC-1 Co-activator, AR (gene 367) (P10275 whole entry, looked up, the tested form may be a part): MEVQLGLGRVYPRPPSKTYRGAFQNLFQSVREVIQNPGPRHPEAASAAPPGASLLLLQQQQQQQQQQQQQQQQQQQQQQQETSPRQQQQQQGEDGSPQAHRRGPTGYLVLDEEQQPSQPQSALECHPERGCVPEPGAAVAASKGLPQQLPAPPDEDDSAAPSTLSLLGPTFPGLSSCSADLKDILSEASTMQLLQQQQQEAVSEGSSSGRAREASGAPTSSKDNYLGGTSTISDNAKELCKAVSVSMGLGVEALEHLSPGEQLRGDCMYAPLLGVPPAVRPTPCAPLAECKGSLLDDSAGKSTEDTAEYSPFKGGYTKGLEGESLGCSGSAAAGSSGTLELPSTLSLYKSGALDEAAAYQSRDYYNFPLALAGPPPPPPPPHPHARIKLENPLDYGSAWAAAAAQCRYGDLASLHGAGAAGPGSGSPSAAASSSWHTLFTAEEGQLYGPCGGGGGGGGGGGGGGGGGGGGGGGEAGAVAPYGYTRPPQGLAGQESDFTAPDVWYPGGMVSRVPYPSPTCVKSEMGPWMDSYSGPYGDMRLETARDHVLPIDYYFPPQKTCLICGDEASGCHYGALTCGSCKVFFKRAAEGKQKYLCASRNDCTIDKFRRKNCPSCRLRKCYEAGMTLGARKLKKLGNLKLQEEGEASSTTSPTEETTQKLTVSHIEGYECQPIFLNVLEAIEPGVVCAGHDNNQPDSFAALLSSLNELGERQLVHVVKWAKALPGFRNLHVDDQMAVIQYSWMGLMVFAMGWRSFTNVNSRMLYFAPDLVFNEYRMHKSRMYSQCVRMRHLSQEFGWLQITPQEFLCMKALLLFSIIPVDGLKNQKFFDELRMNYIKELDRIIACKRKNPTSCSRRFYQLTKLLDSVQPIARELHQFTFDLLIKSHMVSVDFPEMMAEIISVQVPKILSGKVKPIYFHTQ

Take `CCCCC(O)(Cn1cncn1)c1ccc(Cl)cc1Cl` (stereo not given): the AC50 in experiment [1] was 25 µM (active); in [5], 72.5 µM (active); in experiment [9], 1.29 µM (active). Also, the molecule was called inactive in [2], in experiment [3], in experiment [4], in [6], in [7] and in experiment [8]. Besides, the result in experiment [10] was inactive.
For the molecule `COP(=S)(OC)Oc1ccc([N+](=O)[O-])c(C)c1`, the call in [11], in [2], in experiment [3], in [4], in experiment [6] and in experiment [7] was inactive. In experiment [8], the molecule was called inactive. The values for the half-maximal activity concentration (AC50) in experiment [1] and in experiment [9] were 5.29 µM (active) and 9.62 µM (active), respectively.
`CNC(=O)Oc1cccc2ccccc12`: the call in experiment [11], in experiment [12], in experiment [2], in experiment [13] and in experiment [8] was inactive.
In the case of `CS(=O)(=O)c1ccc(C(=O)C2C(=O)CCCC2=O)c([N+](=O)[O-])c1`, in [1], the AC50 is 17.6 µM (active). The molecule was classed as inactive in experiment [2], in experiment [4], in experiment [6] and in experiment [7].
On to `COC(=O)N(C(=O)N1CO[C@@]2(C(=O)OC)Cc3cc(Cl)ccc3C2=N1)c1ccc(OC(F)(F)F)cc1`, for which the outcome in experiment [1], in experiment [2], in [4], in [5], in [6] and in experiment [7] was inactive.
Turning to `CCSC(=O)N1CCCCCC1`, the molecule was classed as inactive in [12], in experiment [2], in experiment [14], in experiment [4], in [6] and in experiment [7].
With `CC(C)Oc1cccc(NC(=O)c2ccccc2C(F)(F)F)c1`, the call in experiment [11], in experiment [2], in [4], in experiment [6], in experiment [13] and in [9] was inactive.
Consider `CC1(C)C(C=C(Cl)Cl)C1C(=O)OC(C#N)c1cccc(Oc2ccccc2)c1` (stereo not given), for which the molecule was classed as inactive in experiment [12], in experiment [2], in experiment [14], in experiment [4], in [6] and in [7]. Moreover, the outcome in experiment [13] and in experiment [9] was inactive.
Turning to `CC(C)C1(C)N=C(c2ncccc2C(=O)O)NC1=O` (stereo not given), the molecule was called inactive in [11], in experiment [2], in experiment [3], in experiment [14], in experiment [9] and in [15].
For `COC(=O)NS(=O)(=O)c1ccc(N)cc1`, the molecule was classed as inactive in experiment [11], in experiment [2], in experiment [4], in experiment [16], in experiment [6] and in [7].
Consider `CCOP(=O)(OCC)Oc1nc(Cl)c(Cl)cc1Cl`, for which the values for the AC50 in experiment [11] and in experiment [5] were 16.1 µM (active) and 33.2 µM (active), respectively. The result in experiment [2], in experiment [4], in [6], in experiment [7] and in [13] was inactive.
Take `COC(=O)c1c(C(F)F)nc(C(F)(F)F)c(C2=NCCS2)c1CC(C)C`: the molecule was classed as inactive in experiment [11], in experiment [2], in experiment [5], in experiment [6] and in [7]. The AC50 in [4] is 17.2 µM (active).
Turning to `CC(C)=CC1C(C(=O)OCc2coc(Cc3ccccc3)c2)C1(C)C` (stereo not given), the call in experiment [11], in experiment [12], in experiment [2] and in experiment [9] was inactive.
On to `CC1(C)CCC(=Cc2ccc(Cl)cc2)C1(O)Cn1cncn1` (stereo not given), for which the half-maximal activity concentration (AC50) in experiment [1] was 0.672 µM (active); in experiment [5] it was 16.3 µM (active). Also, the call in experiment [2], in experiment [4], in [6] and in [7] was inactive.
Turning to `COCC(=O)N(c1c(C)cccc1C)C(C)C(=O)OC` (stereo not given), the call in experiment [11], in [2], in experiment [4], in experiment [6] and in experiment [7] was inactive.

In general, AC50 refers to the midpoint of the concentration-response curve, whichever way the signal moves.
